Data as given in the supplement of paper PMC6555819.

system: VDR:RXRa (NR concentration 270 nM, RXRa partner concentration 90 nM); assay: PBM binding z-score (relative to random genomic background probes); higher = stronger binding; sequences stand for … in GC…GCGATTGACAGCGTAGAATGAAGG
Description: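 Protein-binding microarray (Agilent 4x180K custom design, double-stranded 60-nt probes: 5' GC cap, 34-nt variable region, 24-nt constant primer region; full probe sequence given). Purified or IVT nuclear receptor:RXRα heterodimers (3:1 NR:RXRα, mostly 270:90 nM) or homodimers were incubated for 1 h in PBS with 2% milk and no ligand, then detected with Alexa488 antibodies. Fluorescence from o1-orientation probes (~5 replicates averaged) was converted to z-scores against 500 random hg19 background probes. Variable regions are seed direct-repeat (DR0–DR5) sites, all their single-nucleotide variants and half-site ablations.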

Row | Sequence | PBM binding z-score
1 | CCTATTGGGCCAAAGGTCATTGATTCCAATGCTC | 4.66
2 | ATCTCTAGGTAAAGTTCACTGAAAGATCGATAGA | 2.89
3 | CCTGCTAGGTCAATGTTCAGCTAAAGCAGCTCGC | 1.05
4 | CCTAGTTGGTCAAGGTCACCCACGCTATAGGTAC | 4
5 | CCGACTGGGGCATAAGGATACCATAAGCCAGCCC | -0.657
6 | ACTAGTTGGTCAGCTGAGGTCACACAGAATTCGG | 4.42
7 | CCTGCTAGGTCGTGGTCAGCTAATCTACAGTATG | -0.0552
8 | CCGACTGGGGCAGAAAGGTTTCCATACCATCCGG | -0.642
9 | AGTCAAAGTTCATCTAGCTAACGTAAGATATGCT | 4.35
10 | CGCGAAAGGTCGTGCTCAGGTGAGTATACCAAAC | 3.57
11 | AATACAGGGTCACTACGCCAGAGTAGGTACGAAT | 4.39
12 | TCTGCTAGGTCAACGATTGTCAGCTAATCTGCTA | 0.993
13 | CCGACTGGGGCATAAGGTTCCCATAAGCCAGCCC | -0.0761
14 | CCTGCTAGGTCATGGTCAGATAATCTACAGTATG | 1.62
15 | ATGTCTAGGTAAAGTTCAGTGAAAGATCGATAGA | 1.8
16 | TCTCGGTGGACACGAAAGGTCAGAGCTCGACATC | 2.84
17 | CGTCCAAGCTCAAAGGTCAGTGAAGAGATGACGG | 2.31
18 | AGACTGAGGTTAAGATCAGGGAAACAGAATACAT | 0.967
19 | CGTCAAAGTTCAAGGTAGCGTAACAGAAAGCAGC | 3.68
20 | AGTCAAAGTTCACTAGGTAACCTAAGATTCAGCT | 4.04

Row | Sequence | PBM binding z-score
21 | TCGAGAAGGTTAGGGGCATTCAGAATGGCGTCGA | 1.12
22 | TGAATCAGGTTATAAGATCAGGGAACGTTGCAAA | -0.0764
23 | CAAACTAGCTCAAAGGTCAAAGTCGAGCCAACCA | 4.72
24 | ATCTCTAGGTAACCAAGTTCAGTCAATGCCGAAC | 4.36
25 | GCTGCTAGGTTAGGTTGGTCAGCTAACGGGTACG | -0.323
26 | TCGAGTAGCTTACCAATGGGGCATTCAGCTTTCT | -0.487
27 | CGAACTAGGTCCGAACAGGACAGTGAAGGATGAT | -0.576
28 | GGAACGAGGGCATTCGAGTTGATAGCGTGGCGAT | 3.59
29 | CGAACTAGGTCAACCAGGACAGTGAATACATTGA | 4.96
30 | CGTCCAAGGTCAAAGGACAGTGAAGAGATGACGG | 3.76
31 | GATACAGGGTCAACGCCAGAGTACGCGTATTGAT | 4.77
32 | CCTTACGGGTCACTCCAGGCTATAGCATCGGAGT | 2.98
33 | CAAACTAGGTCAAGATGTCAAAGTCCGCTTCCCG | 2.2
34 | TCTAGTAGATCAACAGGAGGTTAAGAAAGATCGA | 0.713
35 | TCTTGTGGATCAGCAGGTTAAGAAAGCTGGCCAA | 0.405
36 | TGAATGAGGTTAAAGATCAGGGCACGTGGCGTCG | 2.19
37 | CTCGAAAGGTCGGTTGCGGTGAGTATACGGATAA | 1.11
38 | TCAGACAGGTGAAGGTAACGCAGGTACGCAGTCG | 0.637
39 | CAAACTAGGTCTAGGTCAAAGTCGGTTTGTGCCA | 1.84
40 | CCTGCTAGGTCCTGGTCAGCTAATCTACAGTATG | -0.588
